Cardiac RTF inh = cardiac RTF calcium desensitization. IANBD-labeled cardiac RTF, Ca2+ fluorescence. actives 0.12% (n = 340,000). AID 493244. inhibition, % at 7.15 µM. P19429+P45379;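 active = inhibition above the mean inhibition of all tested compounds plus 3 SD, cut at about 17% in these data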;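 note: assay run at fixed EC70 calcium of 1.6 mM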
C-LANA FP = inhibitors of KSHV LANA C-terminal domain DNA binding. MBP-C-LANA/FAM-LBS DNA binding, fluorescence polarization. AID 504423. inhibition, % at 9 µM. actives 0.078% (n = 340,000);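 active = highest replicate inhibition at or above 60% at 9 µM, even if other replicates fall short; inactive = all replicates below 60% inhibition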
Keap1-Nrf2 PPI = disrupts human Keap1 binding to Nrf2 peptide. Keap1 Kelch-Nrf2 peptide fluorescence polarization, 1536-well. inhibition, % at 9.4 µM. actives 0.15% (n = 340,000); in the data active = inhibition above about 12%;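 note: human Keap1 Kelch domain with fluorescein labeled Nrf2 9mer peptide probe; higher means more block of Keap1 binding to Nrf2 peptide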
Target sequence (Q14145 whole entry, looked up, the tested form may be a part): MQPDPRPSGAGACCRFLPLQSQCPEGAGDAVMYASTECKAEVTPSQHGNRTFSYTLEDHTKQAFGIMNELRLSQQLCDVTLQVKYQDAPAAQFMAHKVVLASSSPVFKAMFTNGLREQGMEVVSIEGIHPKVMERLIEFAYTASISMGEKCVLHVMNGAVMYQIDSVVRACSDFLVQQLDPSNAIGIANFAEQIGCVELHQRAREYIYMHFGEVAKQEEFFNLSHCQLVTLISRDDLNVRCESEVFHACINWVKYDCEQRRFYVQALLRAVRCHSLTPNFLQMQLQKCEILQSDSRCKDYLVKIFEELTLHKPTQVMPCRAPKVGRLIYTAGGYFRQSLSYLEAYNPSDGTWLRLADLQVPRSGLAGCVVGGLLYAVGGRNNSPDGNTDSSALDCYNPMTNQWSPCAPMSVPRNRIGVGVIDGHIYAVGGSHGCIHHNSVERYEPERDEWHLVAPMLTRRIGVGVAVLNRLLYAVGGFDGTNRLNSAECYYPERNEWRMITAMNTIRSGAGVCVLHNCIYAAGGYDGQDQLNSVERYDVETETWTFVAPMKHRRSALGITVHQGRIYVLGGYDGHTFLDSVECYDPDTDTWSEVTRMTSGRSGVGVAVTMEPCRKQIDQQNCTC
RTF Ca sens act = cardiac RTF calcium sensitization. P19429+P45379. IANBD-labeled TnC RTF fluorescence at EC20 calcium; 0% EC20 calcium, 100% full calcium. activation, % at 7.2 µM. actives 0.24% (n = 340,000);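 active = activation above the mean over all tested compounds plus 3 SD, cut at about 30% in these data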;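 note: rise in fluorescence read as greater calcium sensitivity of cardiac thin filaments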
Large screens that a line does not name were inactive; ! = repeats disagree. The list is not random: actives were taken first. Their share in the collection is about 0.5%.

CCc1ccc(Nc2n[n+](-c3ccccc3)c(-c3ccc(OCc4ccccc4)cc3)s2)cc1	none
COc1ccc(-n2nc3c(N4CCC(C(=O)NCc5ccccc5C)CC4)nnc(C)c3c2C)cc1	none
COc1ccc2cc(C(=O)N/N=C/c3sc4ccccc4c3O)ccc2c1	RTF Ca sens act 109
COc1ccc(-[n+]2c(C)cc(/C=C3\Sc4ccccc4N3C)cc2C)cc1	RTF Ca sens act 44
CN(C)NC(=O)c1ccc([N+](=O)[O-])s1	RTF Ca sens act 31
CCOC(=O)/C(=C/C=C1\Sc2ccccc2N1CC)C(C)=O	RTF Ca sens act 128
CSC1=NSC2=NC(=O)/C(=C\c3coc4ccccc4c3=O)C(=N)N12	RTF Ca sens act 193
Cc1ccc2[nH]c(C)c(/C=C/c3cc[n+](C)cc3)c2c1	RTF Ca sens act 154
COc1ccccc1-[n+]1c(C)cc(/C=C2\Sc3ccccc3N2C)cc1C	RTF Ca sens act 48
Cc1ccc2cc(CN(CCCO)S(=O)(=O)c3ccccc3F)c(=O)[nH]c2c1C	none
CCC(Sc1nc2ccncc2[nH]1)C(=O)Nc1cc(Cl)ccc1C (stereo unspecified)	none
COc1cc(OC)cc(-c2c(-c3cccs3)c3cc(-c4ccn[nH]4)ccc3n2C)c1	none
O=C1/C(=C/C=C/c2ccccc2)Oc2c1ccc(O)c2CN1CCN(CCO)CC1	RTF Ca sens act 43
CC(=O)NC(CSC(CC(=O)c1ccco1)c1ccc(C)cc1)C(=O)O (stereo unspecified)	none
Cc1ccc(C2=N/C(=C\N3CCCCC3)C(=O)O2)cc1	none
COc1cccc2c1C(=O)c1c(O)c3c(c(O)c1C2=O)CC(O)(C(=O)CO)CC3OC1CC(N(C)C)C(O)C(C)O1 (stereo unspecified)	C-LANA FP 114, Keap1-Nrf2 PPI inconclusive, RTF Ca sens act 201
CS/C(=N\S(=O)(=O)c1ccc(N)cc1)NS(=O)(=O)c1cccs1	C-LANA FP 113
COc1ccc([C@H]2CC(=O)C=C(c3cccc(NC(C)=O)c3)C2)cc1	none
Cc1nn(Cc2c(F)c(F)c(F)c(F)c2F)c(C)c1NC(=O)c1nn(C)c(C)c1Br	RTF Ca sens act 47
CCCCNC(=O)COC(=O)c1c2c(nc3ccccc13)/C(=C\c1cccs1)CC2	RTF Ca sens act 37
CC1=C(O)C(=O)C(C2=C(O)C(=O)C(C)=C(O)C2=O)=C(O)C1=O	C-LANA FP 61
CCn1c(O)c(/C=N/NC(=O)c2ccncc2)c(=O)n(CC)c1=S	RTF Ca sens act 97
N=c1n(Cc2ccccc2)c2ccccc2n1CC(O)c1ccco1 (stereo unspecified)	RTF Ca sens act 40
COc1ccc(CCNC(=O)c2c(N)no[n+]2[O-])cc1OC	C-LANA FP 80
C/C(=N/NC(=O)c1ccncc1)c1cc2ccc(O)cc2oc1=O	C-LANA FP 75, RTF Ca sens act active
CS/C(=N\S(=O)(=O)c1cccs1)Nc1ccc(Cl)cc1	none
CC(C)c1ccc(O)c(NC(=S)NC(=O)c2ccc3c(c2)OCO3)c1	none
CCN1CC=C2C(C#N)=C(N)C(C#N)(C#N)[C@H](c3cccc(OC)c3OC)[C@H]2C1	Keap1-Nrf2 PPI 16, RTF Ca sens act 36
COc1ccc(N/C=C2\C(=O)CCc3c2oc2cc(Cl)c(O)c(Cl)c32)cc1	RTF Ca sens act 100
CCN1CCN(c2c(/C=C3\SC(=S)N(Cc4ccco4)C3=O)c(C)c(C#N)c(=O)n2C)CC1	RTF Ca sens act 62
O=C(Nc1nnc(S(=O)(=O)N2CCCCC2)s1)c1cccc(Br)c1	none
O=C(N/N=C/c1sc2ccccc2c1O)c1ccccc1	RTF Ca sens act 47
N=C1/C(=C\c2coc3ccccc3c2=O)C(=O)N=C2SC(c3ccncc3)=NN12	RTF Ca sens act 92
CCC(C(=O)NCC1CCCO1)n1nc(C)c2sc3ccccc3c2c1=O (stereo unspecified)	none
COc1ccc(CCNC(=O)c2ccc(OC)c(OC)c2)cc1OC	none
Cn1cc(/C=C/c2cc[n+](C)cc2)c2cc(F)ccc21	RTF Ca sens act 317
Cc1cc(C)n2nc3nc4c(cc3c2n1)CCCC4	RTF Ca sens act 31
Nc1c(/C=C2/C=CC(=O)C(O)=C2)c(=O)nc2sc(CC(=O)N3CCCC3)nn12	C-LANA FP 109
COc1cccc(CNS(=O)(=O)c2ccc3c(c2)C(C)(C)C(=O)N3C)c1	none
CCN(CC)c1ccc2cc(C(=O)NCc3ccc(F)cc3)c(=N)oc2c1	RTF Ca sens act 267
COCCN1C(=O)/C(=C/c2ccc(N3CCCC3)cc2)SC1=S	RTF Ca sens act 80
Cc1cc([N+](=O)[O-])cc2c1NC(=O)C2(O)N1CCCC(C)C1 (stereo unspecified)	none
CCCCn1c(=O)[nH]c2nc3cc(NC(C)=O)ccc3nc2c1=O	none
CCc1cccc(NC(=O)C2CCCN2S(=O)(=O)c2ccccc2C(F)(F)F)c1 (stereo unspecified)	none
CN1C(=O)/C(=C\c2ccc(OC(=O)c3ccco3)cc2)SC1=S	none
COc1ccc(-c2cc(C(=O)Nc3cccc(O)c3)no2)cc1	none
NC1=NC(c2ccccc2C(F)(F)F)N(c2ccc(F)c(Cl)c2)C(N)=N1 (stereo unspecified)	none
COc1ccccc1N1CCN(C(=O)CCCCCn2c(=O)[nH]c3ccsc3c2=O)CC1	none
Nc1c(C(=O)c2ccc(Cl)cc2)sc2nsc(SCCN3CCOCC3)c12	RTF Ca sens act 33
O=[N+]([O-])c1cnc(Sc2ccncn2)s1	none
CC(=O)Nc1cccc(Oc2ccc3c(c2)C(=O)NC3=O)c1	none
CC1C/C(=C/c2cccn2C)C(=O)/C(=C/c2cccn2C)C1 (stereo unspecified)	RTF Ca sens act 375
Cc1cc(C(=O)Cn2cnc3ccc(Cl)cc3c2=O)c(C)n1C1CC1	none
CN1Cc2c(N)cccc2C(c2ccccc2)C1 (stereo unspecified)	RTF Ca sens act 31!
COc1ccc(-n2c(C)cc(/C=C3\SC(=S)N(Cc4ccco4)C3=O)c2C)cc1	RTF Ca sens act 31
Cc1nn(Cc2c(F)c(F)c(F)c(F)c2F)c(C)c1NC(=O)c1nn(C)cc1Br	none
Nc1c(C(=O)c2ccccc2)sc2nsc(SCCN3CCCC3)c12	none
CN(C)C(=S)N=c1ssc(=S)n1Cc1cccnc1	none
COC(=O)c1ccccc1S(=O)(=O)N1CCC(C(=O)OC(C)C(=O)N(C)Cc2ccccc2)CC1 (stereo unspecified)	none
O=C1NC(c2ccc(Cl)c([N+](=O)[O-])c2)Nc2ccccc21 (stereo unspecified)	none
CCN(CC)c1ccc2c(c1)OC(N)=C(C#N)C2c1cccnc1 (stereo unspecified)	RTF Ca sens act 157
N=C1/C(=C\c2coc3ccc(O)cc3c2=O)C(=O)N=C2SC=CN12	RTF Ca sens act 152
COc1cc(S(=O)(=O)N2CCCCC2)ccc1NC(=O)c1ccccc1Cl	none
O=C(NCCCO)c1ccc2nc(-c3ccco3)c(-c3ccco3)nc2c1	C-LANA FP 68
